Test [1] can be described thus: inhibitors of TNFa-induced NFkB p65 translocation, primary screen, imaging, HUVEC, MLSMR starter and 10KST1 sets (AID 438;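 active = inhibition above 20% together with a positive visual image hit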;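 also: compound added about 3h40 before a 20 min TNFalpha stimulation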;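 as to inhibition: signal is the nuclear over cytoplasmic p65 intensity ratio per well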). Conditions: HUVEC TNFa-induced p65 nuclear translocation; cell count: measured here: nuclei count (cytotoxicity indicator), at 2.08 µM; inhibition: at 2 µM, stronger effect = higher value, 0% TNFa-plus-vehicle, 100% no-TNFa wells.
Test [2] in a line: inhibitors of mutant huntingtin aggregation, primary screen, imaging, exon1htt(103Q)mCFP cells, high-content imaging (AID 483;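 active = visual image review flags a hit and inhibition of aggregation exceeds 20%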;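 also: compound exposure lasted 3 days before fixation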;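 as to nuclei count: percent of the per-plate median nuclei count of sample wells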). Conditions: exon1htt(103Q)mCFP cell line, aggregate imaging, at 2 µM; inhibition of aggregation: stronger effect = higher value; nuclei count: measured here: cell count, toxicity.
Test [3] is described as follows: inhibitors of E-selectin induction by TNFa, primary screen, imaging, HUVEC, immunofluorescence, MLSMR starter and 10KST1 sets (AID 487;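 active = visually confirmed hit in the image check and inhibition above 20%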;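 as to inhibition: signal is fraction of cell area covered by stained E-selectin grains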;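 as to nuclei count: 100% = median nuclei count of all wells on the same plate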). Particulars: HUVEC TNFalpha-induced E-selectin immunofluorescence imaging, at 2 µM; inhibition: stronger effect = higher value; nuclei count: measured here: cell number, toxicity.
Test [4] has as its target Voltage-gated potassium channel subunit beta-2 (Rattus norvegicus) (UniProt P62483). Put plainly: KvBeta enzyme negative modulators, primary screen, biochemical, NADPH fluorescence (AID 622).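 Also: slope of raw intensity against log time taken from 70 to 1610 s.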 Conditions: recombinant KvBeta, 4-cyanobenzaldehyde reduction, at 10 µM, stronger effect = higher value.
Test [5] has the same target. Kind of test: KvBeta positive modulators, primary screen, biochemical, NADPH fluorescence (AID 623;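 active = NADPH fluorescence slope more negative than the mean of all samples by about 3 SD, 99.7% confidence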;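 also: fluorescence intensity change per second fitted from 20 to 320 s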). Conditions: Recombinant KvBeta, NADPH fluorescence decrease slope, 10 min; at 10 µM; stronger effect = lower value.
The target in test [6] is Alpha-2C adrenergic receptor (Homo sapiens) (UniProt P18825). Kind of test: modulators of alpha2C/GIRK thallium flux, primary screen, cell-based, HEK293 alpha2C/GIRK1/2 (AID 624;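 active = fluorescence slope after compound addition differing from the mean of all screened samples at 99.7% confidence, in either direction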;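 also: slope of fluorescence ratio to pre-addition baseline per second over 15 to 24 s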). Conditions: thallium flux BTC fluorescence, at 10 µM, actives lie on both sides.
Chain of Alpha-2C adrenergic receptor (Homo sapiens) (P18825 whole entry, looked up): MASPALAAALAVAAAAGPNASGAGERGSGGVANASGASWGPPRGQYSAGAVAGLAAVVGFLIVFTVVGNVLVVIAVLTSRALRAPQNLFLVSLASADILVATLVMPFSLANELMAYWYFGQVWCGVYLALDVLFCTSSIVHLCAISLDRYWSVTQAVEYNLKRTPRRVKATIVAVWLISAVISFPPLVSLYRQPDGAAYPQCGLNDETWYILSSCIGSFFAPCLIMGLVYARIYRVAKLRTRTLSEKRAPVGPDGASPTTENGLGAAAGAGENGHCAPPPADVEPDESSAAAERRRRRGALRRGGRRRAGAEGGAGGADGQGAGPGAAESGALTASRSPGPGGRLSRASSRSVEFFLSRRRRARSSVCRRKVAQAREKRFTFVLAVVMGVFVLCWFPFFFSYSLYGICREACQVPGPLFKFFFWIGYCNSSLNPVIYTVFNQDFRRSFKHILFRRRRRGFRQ
Test [7] can be described thus: inhibitors of Sendai virus-induced IRF3 signaling, primary screen, TLR/RLR signaling modifier project, cell-based, Sendai virus stimulus, luciferase, 10K MLSCN set (AID 602276;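 active = inhibition at or above 50% at 10 µM; inactive = inhibition below 50%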;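 also: firefly luciferase from ISG56 promoter only with Renilla not read in this screen; 0% = Sendai virus plus DMSO and 100% = medium plus DMSO without virus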). Particulars: HEK293 RL24 IRF3 luciferase reporter, at 10 µM, stronger effect = higher value.
The nature of test [8]: inhibitors of poly I:C-induced TLR3 signaling, primary screen, cell-based, poly I:C stimulus, luciferase, 10K MLSCN set (AID 602277;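 active = inhibition of the reporter signal at or above 50%; inactive = inhibition below 50%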). Conditions: HEK293-TLR3 RL24 IRF3 luciferase reporter, at 10 µM, stronger effect = higher value. (A reporter such as luciferase makes a cellular process visible.)

The source made the active and inactive calls.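 The calls were made as follows, unless noted: active = fluorescence slope higher than the sample average by over 3 SD (cut at about -0.22 in these data, passing the limit was not always enough); inactive = the rest.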

The term inhibition denotes the change of the read-out against control, counted positive when it falls.

Chain of Voltage-gated potassium channel subunit beta-2 (Rattus norvegicus) (P62483 whole entry, looked up): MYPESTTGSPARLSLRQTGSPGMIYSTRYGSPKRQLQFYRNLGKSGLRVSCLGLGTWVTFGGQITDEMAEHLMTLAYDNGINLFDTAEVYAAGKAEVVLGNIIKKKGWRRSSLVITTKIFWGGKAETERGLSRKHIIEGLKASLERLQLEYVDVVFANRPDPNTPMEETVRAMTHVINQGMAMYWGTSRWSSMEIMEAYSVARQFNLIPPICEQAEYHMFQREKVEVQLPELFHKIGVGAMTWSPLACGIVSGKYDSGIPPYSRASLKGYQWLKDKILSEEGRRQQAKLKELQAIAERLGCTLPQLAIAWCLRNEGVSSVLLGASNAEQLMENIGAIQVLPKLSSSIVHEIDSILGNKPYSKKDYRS

Regarding `Cc1c(C(=O)NC2CCCc3ccccc32)oc2ccc(S(=O)(=O)N3CCOCC3)cc12` (centres undefined), the cell count in test [1] came out at 500. Further, the inhibition in test [1] is -3% (inactive); in test [3], -32.9% (inactive); in test [7], 17.5% (inactive); in test [8], 14.6% (inactive). In test [2], the inhibition of aggregation is 27.1% (inactive). Further, the nuclei count in test [2] was found to be 76.4%; in test [3], 110%. The fluorescence slope in test [4] is -0.489 (inactive). Further, the NADPH fluorescence slope in test [5] is -6.3e-05 (inactive). The slope in test [6] was 0.0079 (inactive).
Consider `COc1ccc(-c2nc(CSCC(=O)N3CCN(c4cccc(C)c4)C(C)C3)c(C)o2)cc1OC` (centres undefined), for which, in test [1], the cell count is 549. Further, the inhibition was 2.3% (inactive) in test [1], 5.7% (inactive) in test [3], 4.11% (inactive) in test [7] and 8.34% (inactive) in test [8]. In test [2], the inhibition of aggregation was 11.5% (inactive). In addition, the figures for the nuclei count in test [2] and in test [3] were 92.1% and 83.2%, respectively. In addition, the fluorescence slope in test [4] was -0.429 (inactive). Further, the NADPH fluorescence slope in test [5] is -5.4e-05 (inactive). In addition, in test [6], the slope is 0.00539 (inactive).
Turning to `COc1ccc(N2CCN(CCCNC(=O)C3(S(=O)(=O)c4ccc(Cl)cc4)CC3)CC2)cc1`, the cell count in test [1] was 447. Moreover, the inhibition in test [1] is -6.2% (inactive); in test [3], -86% (inactive); in test [7], -9.9% (inactive); in test [8] it was -1.93% (inactive). Also, the inhibition of aggregation in test [2] is 8.8% (inactive). For the same molecule, the nuclei count in test [2] worked out at 101%; in test [3], 115%. The fluorescence slope in test [4] was -0.565 (inactive). Further, the NADPH fluorescence slope in test [5] was 1.2e-05 (inactive). Moreover, in test [6], the slope was 0.00533 (inactive).
Turning to `CN(c1ccccc1C(N)=O)S(=O)(=O)c1ccccc1`, the cell count in test [1] came out at 385. The inhibition is -2.9% (inactive) in test [1], -266% (inactive) in test [3], 13% (inactive) in test [7] and 22.7% (inactive) in test [8]. The inhibition of aggregation in test [2] is -21.8% (inactive). Moreover, the nuclei count came to 95.6% in test [2] and 108% in test [3]. Moreover, the fluorescence slope in test [4] is -0.355 (inactive). Besides, the NADPH fluorescence slope in test [5] was 1.6e-05 (inactive). Also, the slope in test [6] is 0.00547 (inactive).
With `Cc1cccc(NC(=O)CC(C)(C)C)c1`, the cell count in test [1] is 349. The inhibition in test [1] is -6.6% (inactive); in test [3], -1.1% (inactive); in test [7], 10.5% (inactive); in test [8], 6.01% (inactive). Further, in test [2], the inhibition of aggregation was 12% (inactive). In addition, the nuclei count in test [2] turned out to be 95.6%; in test [3] it was 99.8%. The fluorescence slope in test [4] is -0.369 (inactive). Also, the NADPH fluorescence slope in test [5] is 2.2e-05 (inactive). Moreover, the slope in test [6] was 0.00657 (inactive).
`CN(Cc1ccccc1)S(=O)(=O)c1ccc(S(=O)(=O)N2CCN(CCC#N)CC2)cc1`: the cell count in test [1] stood at 687. Also, the inhibition in test [1] was -6.9% (inactive); in test [3], -50.4% (inactive); in test [7] it was -12% (inactive); in test [8], 11.4% (inactive). Also, the inhibition of aggregation in test [2] was -13.6% (inactive). In addition, the nuclei count in test [2] was 111%; in test [3] it was 125%. The fluorescence slope in test [4] was -0.626 (inactive). Also, the NADPH fluorescence slope in test [5] was -2.8e-05 (inactive). Further, the slope in test [6] is 0.00717 (inactive).
With `COc1ccc(CN(Cc2cc3cc4c(cc3[nH]c2=O)OCO4)C(=O)NC2CCCCC2)cc1`, the cell count in test [1] came to 337. Moreover, the inhibition in test [1] was 7.6% (inactive); in test [3], -75.9% (inactive); in test [7], 5.31% (inactive); in test [8] it was -1.61% (inactive). The inhibition of aggregation in test [2] is 38.7% (inactive). Also, the nuclei count in test [2] is 73.1%; in test [3] it was 99.3%. In test [4], the fluorescence slope is -0.368 (inactive). The NADPH fluorescence slope in test [5] is -5.1e-05 (inactive). Moreover, the slope in test [6] is 0.0053 (inactive).
Take `N#Cc1nc(-c2ccco2)oc1NCCc1ccccc1`: in test [1], the cell count came out at 686. In addition, the inhibition in test [1] is -7.5% (inactive); in test [3] it was -3% (inactive); in test [7], -33.8% (inactive); in test [8], -56.1% (inactive). For the same molecule, the inhibition of aggregation in test [2] is -10.1% (inactive). For the same molecule, the nuclei count in test [2] turned out to be 88.8%; in test [3], 107%. The fluorescence slope in test [4] is -0.463 (inactive). Further, the NADPH fluorescence slope in test [5] was -4.3e-05 (inactive). The slope in test [6] was 0.0039 (inactive).
Consider `CCCN(C(=O)CSc1nnc(-c2ccoc2C)n1N)C1CCS(=O)(=O)C1` (centres undefined), for which, in test [1], the cell count stood at 468. In addition, the inhibition in test [1] is 11.7% (inactive); in test [3] it was 30.6% (inactive); in test [7] it was 15.7% (inactive); in test [8], 22.7% (inactive). Besides, the inhibition of aggregation in test [2] was -26.6% (inactive). In addition, the nuclei count in test [2] is 116%; in test [3], 108%. Besides, the fluorescence slope in test [4] was -0.413 (inactive). In test [5], the NADPH fluorescence slope was -8.5e-05 (inactive). Further, the slope in test [6] was 0.00528 (inactive).
In the case of `O=C(NC12CC3CC(CC(C3)C1)C2)N1CCN(C(=O)C2CCCO2)CC1` (centres undefined), in test [1], the cell count stood at 434. Further, the inhibition in test [1] is -10.3% (inactive); in test [3], -186% (inactive); in test [7], 18% (inactive); in test [8], 11.1% (inactive). Also, the inhibition of aggregation in test [2] was -18.6% (inactive). Also, the nuclei count was 100% in test [2] and 0.2% in test [3]. In addition, the fluorescence slope in test [4] is -0.392 (inactive). In addition, the NADPH fluorescence slope in test [5] is -7.1e-05 (inactive). Moreover, the slope in test [6] was 0.00603 (inactive).
As to `COc1ccc(NC(=O)c2cc(C(C)C)on2)c(OC)c1`, the cell count in test [1] was 568. The inhibition in test [1] was -11.1% (inactive); in test [3], 7.6% (inactive); in test [7] it was -35.5% (inactive); in test [8], -63.9% (inactive). For the same molecule, the inhibition of aggregation in test [2] was 33.2% (inactive). Moreover, the nuclei count in test [2] is 100%; in test [3], 107%. Moreover, in test [4], the fluorescence slope is -0.576 (inactive). Also, in test [5], the NADPH fluorescence slope is -1.2e-05 (inactive). Moreover, the slope in test [6] is 0.00755 (inactive).
With `O=C(CCCCCN1C(=O)CCC1=O)NCc1ccccc1`, the cell count in test [1] came to 581. For the same molecule, the inhibition in test [1] was -15.5% (inactive); in test [3] it was -64.5% (inactive); in test [7] it was 12.6% (inactive); in test [8], 24.6% (inactive). Also, the inhibition of aggregation in test [2] was -2% (inactive). Besides, the nuclei count in test [2] was found to be 106%; in test [3], 105%. In test [4], the fluorescence slope is -0.605 (inactive). Besides, the NADPH fluorescence slope in test [5] is -4.8e-05 (inactive). The slope in test [6] is 0.00553 (inactive).
With `O=C(NCCN1C(=O)C2C3C=CC(C3)C2C1=O)N1CCOCC1` (centres undefined), the cell count in test [1] was determined as 549. The inhibition in test [1] was -4.5% (inactive); in test [3], -8.6% (inactive); in test [7], 3.84% (inactive); in test [8] it was 27.8% (inactive). The inhibition of aggregation in test [2] is 7.2% (inactive). Besides, the nuclei count in test [2] was 52.3%; in test [3], 69.7%. The fluorescence slope in test [4] was -0.586 (inactive). Also, the NADPH fluorescence slope in test [5] is -1e-05 (inactive). For the same molecule, in test [6], the slope is 0.00653 (inactive).
Consider `Cc1onc(-c2ccccc2Cl)c1C(=O)N1CCc2ccccc21`, for which the cell count in test [1] was 398. In addition, the inhibition in test [1] was -1.3% (inactive); in test [3], -43.1% (inactive); in test [7], 10.6% (inactive); in test [8], 34.8% (inactive). Also, the inhibition of aggregation in test [2] is -6.4% (inactive). Further, the nuclei count came out at 104% in test [2] and 110% in test [3]. Moreover, the fluorescence slope in test [4] was -0.405 (inactive). For the same molecule, in test [5], the NADPH fluorescence slope was 9.6e-06 (inactive). In addition, the slope in test [6] is 0.00452 (inactive).

These data come from PubChem BioAssay.
